From PubChem
SNCA expr inh = Primary qHTS assay for inhibitors of alpha-synuclein gene (SNCA) expression; HEK-293 SNCA-luciferase knock-in, luminescence, 24 h; Potency, µM (titrated, usually from 57.2 µM), most hits filed as inhibitors; 0.17% of 140,000 active; AID 1671194, 2021; note: nearly all actives have a fitted effect of over 45% in size
IP6K1 inh = Primary qHTS assay for small molecule inhibitors of Inositol hexaphosphate kinase 1 (IP6K1); Inositol hexakisphosphate kinase 1 (Homo sapiens), Q92551; IP6K1 kinase, ADP-Glo luminescence, 2 h; stronger effect = lower value; activity change, % (series mostly up to about 58 µM); 0.81% of 140,000 active; AID 1645851, 2021; in the data active = activity change below about -25%
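ADP-Glo luminescence measures ADP made by human IP6K1 during a 2 h RT reaction with ATP/IP6 (mix at 1.3 mM/130 uM); top library doses 57.5 and 19.1 uM final.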
KDM5B inh = Primary screen for KDM5B Histone Demethylases FDH-coupled qHTS; KDM5B demethylase, FDH-coupled NADH fluorescence (FDH is formaldehyde dehydrogenase); Potency, µM (series often up to 57.7 µM), most hits filed as inhibitors; 2.6% of 220,000 active; note: nearly all actives have a fitted effect of over 70% in size
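Coupled FDH/NAD⁺ fluorescence readout. KDM5BΔAP 200 nM final; compound titration, 10 min RT preincubation; substrate mix 12.5 µM H3K4me3, 25 µM 2-OG, 50 µM Fe(II), 100 µM ascorbate, 0.25 mM NAD⁺, 0.25 U/mL FDH; ΔRFU over 30 min.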
SNCA viab count = GF-AFC viability counterscreen for inhibitors of alpha-synuclein gene (SNCA) expression. HEK-293-SNCA-luc viability, GF-AFC fluorescence, 24 h. Potency, µM (highest dose often 57.1 µM), actives largely listed as cytotoxic. 0.12% of 150,000 active. AID 1671193, 2021; note: nearly all actives have a fitted effect of over 30% in size
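Cytotoxicity counterscreen: after 24 h compound treatment of genome-edited SNCA-luciferase HEK-293 cells, live-cell protease substrate GF-AFC read by fluorescence after 30 min; activity scaled between DMSO (0%) and medium-only (-100%), curves Hill-fitted.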
Hits are given with their value; - = inactive; ? = inconclusive; . = no result given; [ ] = dose if it differs, or a comment. A selection: hits, their analogues and other compounds. The true share with any hit is near 2.9%. Unless noted, calls come from the whole dose curve; as a rule, active = well fitted curve in the direction sought with a large enough effect; inconclusive = small, poorly fitted or top-dose-only effect, or another doubt; inactive = no such curve, though single readings can be large; an effect the other way counts as inactive or inconclusive.

SMILES	SNCA expr inh	IP6K1 inh	KDM5B inh	SNCA viab count
COCCNC(=O)C[C@@H]1C[C@H]2O[C@H](CNC3CCOCC3)[C@@H](O)[C@H]2O1	-	-	-	-
CS(=O)(=O)N1CCCCC1CCNc1nccc(-c2cccnc2)n1 (centres undefined)	-	-	32µM	-
COc1ccc(-c2cnc3n[nH]c(-c4ccc(F)cc4C)c3n2)cn1	-	-	28µM	-
CCOc1ccccc1C(=O)NC1CCN(C(=O)c2cc3c(=O)[nH]c(C)cn3n2)CC1	-	-	-	-
CN1CCN(c2ccc(-c3noc([C@@H]4CCCN4CCCc4ccccc4)n3)cn2)CC1	-	-	32µM	-
COc1ccc(-c2cc3nc4c(c(=O)n3[nH]2)CN(C(=O)c2ccc3[nH]ccc3c2)CC4)cc1	?	-	16µM	-
Cc1ccc(-c2cc3c(=O)n(CCNC(=O)c4ccc[nH]c4=O)ccn3n2)cc1C	-	-	35.5µM	-
COCCNC(=O)[C@@H](C)C1CC[C@@]2(C)Cc3sc(CSc4ccccc4)nc3[C@@H](C)[C@@H]2[C@H]1O (some centres undefined)	-	-	-	-
O=C(NCc1ccccn1)C1CCCN(c2nc3ncccc3o2)C1 (centres undefined)	-	-	35µM	-
CCCCc1ncc(-c2c(-c3ccccc3)ncn2CC2(CO)CCC2)[nH]1	-	-	-	-
COc1ccc(NC(=O)c2ccc(Cn3ccn4nc5c(c4c3=O)CCCC5)cc2)cc1	-	-	-	-
Cn1cc(CN[C@H]2[C@H](O)[C@H](O)C[C@@H]2c2ccc(N3CCOCC3)nc2)cn1	-	-	40µM	-
CN1CC(=O)N(C2CCCNC2)Cc2c1ncnc2N1CCc2ccccc2C1 (centres undefined)	-	-	50µM	-
COc1ccc(CN2CCC3(CC2)C(=O)NCN3Cc2ccc(Cl)cc2)cc1	-	-	-	-
COc1ccc(/C=C(\C#N)C(=O)Nc2cccc(C(F)(F)F)c2)cc1OC	.	.	-	.
O=C(N[C@H](C1CCNCC1)C1CC(O)C1)c1ccc2nccnc2c1 (some centres undefined)	-	-	?	-
O=C(O)CCCC(=O)N1Cc2ccccc2CC2(CCCN2CC2CCCCC2)C1 (centres undefined)	-	-	-	-
O=C(c1ccc2cc[nH]c2c1)N1CCCC(c2nn[nH]n2)C1 (centres undefined)	-	-	22µM	-
Cn1cc(-c2cc3c(ccn3Cc3ccncc3)c(N3CCOCC3)n2)cn1	-	-	-	-
Cc1noc(C)c1[S+](=O)([O-])NCCNC(=O)c1cccc(-c2ccsc2)c1	?	-	.	-[12.5 µM]
CN(CC1CCOCC1)S(=O)(=O)c1cc(F)ccc1F	-	-	-	-
CC1(COc2ccccc2)COc2ccc(C(=O)Nc3ccccc3)cc2N1 (centres undefined)	-	-	?	-
C#CCNC(=O)c1cc(-c2ccc([S+](C)(=O)[O-])cc2)nc2c1cnn2C	-	-	32µM	-
O=C(NC1CCCCC1)O[C@@H]1CO[C@H]2[C@@H]1OC[C@@H]2Nc1nccc(-c2cccs2)n1	-	-	32µM	?
COc1ccc(C(=O)N2CC[C@](C)(O)C(C)(C)C2)cc1Cl	?	-	-	-
SMILES	SNCA expr inh	IP6K1 inh	KDM5B inh	SNCA viab count
Cc1ccc(-c2cc(C(=O)N3CCC(Cc4nncn4CC4CC4)CC3)c3ccccc3n2)cc1C	-	-	22µM	-
Cc1nn2c(c1-c1ccccc1Oc1ccccc1)N(Cc1ccc(C(=O)O)cc1)CCC2	?	-	35µM	?
Cc1nc(C2CCCCN2C(=O)c2ccccc2)n[nH]1 (centres undefined)	-	-	-	-
Cn1ncc(N2CCC(CNC(=O)c3cn4ccsc4n3)C2)cc1=O (centres undefined)	-	-	-	-
Cn1nc(C2CCNC2)c2c(C(=O)N3CCOCC3)cc(C3CC3)nc21 (centres undefined)	-	-	89.1µM	-
Cc1ccc2c(C(=O)NCc3ccc(Cl)nc3)cnn2c1	-	-	39.8µM	-
O=C(Nc1ccc(Cl)cc1)N1CCCC(C(=O)N2CCC(N3CCOCC3=O)CC2)C1 (centres undefined)	-	-	.	-
O=C(c1ccsc1)N1CCCC2(C1)Nc1cccnc1NC2=NCc1ccccc1 (centres undefined)	-	-	28.2µM	-
O=C(c1ccc2cc[nH]c2c1)N1CCc2c(nc3cc(-c4ccccc4)[nH]n3c2=O)C1	-	-	28µM	-
Cn1cnc2cc(-c3cccc4[nH]ncc34)cc(C(=O)NCc3cccnc3)c21	-	-	40µM	-
